These results are taken from the supplement of paper PMC12669032.

Experiment in all cases: growth AUC relative to DMSO control (median of replicates) (fraction); higher = more growth (less inhibition), active = hit call of the paper
Holding throughout (conditions): 20 µM; 24 h

For test [1], the system named is Coprococcus comes. An outline of the steps:
(§1)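 Area under the growth curve was normalised to the plate median of solvent-only wells, or to row and column medians on the industrial chemical plate. Growth curves came from anaerobic gut bacterial monocultures in mGAM at 37 °C, seeded at OD600 0.05 with 20 µM compound (1% DMSO), and read at OD600 hourly for 24 h with the minimum OD set to 0. The value is the median of three biological replicates grown on separate days.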

Test [2] has as its system Escherichia coli ED1a. A digest of the protocol: as §1
The subject of test [3] is Escherichia coli IAI1. A digest of the protocol: as §1
In test [4] the test system is Eubacterium rectale. A digest of the protocol:
as §1

For test [5], the system named is Fusobacterium nucleatum subsp. animalis. A digest of the protocol:
as §1

Test [6] relates to Lactobacillus gasseri. An outline of the steps:
as §1

Test [7] has as its system Lactobacillus paracasei. An outline of the steps: as §1
Test [8] concerns Odoribacter splanchnicus. A digest of the protocol: as §1
The subject of test [9] is Parabacteroides distasonis. A digest of the protocol:
as §1

Test [10] deals with Parabacteroides merdae. An outline of the steps:
as §1

Test [11] concerns Roseburia intestinalis. An outline of the steps: as §1
Test [12] concerns Streptococcus salivarius. An outline of the steps:
as §1

A number with no mark means an inactive call.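 Rule for the calls: active = AUC reduced over 20% with Padj below 0.05 in at least 2 of 3 replicates; inactive = otherwise.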

Consider `Cc1cc(C)c(C2=C(OC(=O)CC(C)(C)C)C3(CCCC3)OC2=O)c(C)c1`, for which the “growth AUC” value in test [1] is 0.974; in [2], 1.02; in test [3], 1.03; in test [4], 1.04; in test [5], 1.09; in [6], 0.918. In addition, the “growth AUC” value was 1.14 in test [7]; 0.978 in test [8]; 0.772 (active) in test [9]; 1.04 in [10]; 0.989 in test [11]; 0.991 in test [12].
Consider `CCOP(=O)(Sc1ccccc1)Sc1ccccc1`, for which the “growth AUC” value in test [1] is 1.02; in test [2] it was 0.995; in test [3], 0.982; in test [4], 1.13; in [5] it was 1.08; in [6], 0.957. Moreover, the “growth AUC” value was 0.953 in test [7]; 0.965 in test [8]; 0.649 (active) in test [9]; 0.934 in [10]; 0.946 in test [11]; 0.948 in test [12].
For the compound `O=C(O)c1c(Cl)ccc2cc(Cl)cnc12`, the “growth AUC” value was 1 in test [1]; 1 in [2]; 0.969 in test [3]; 0.942 in test [4]; 1.02 in test [5]; 1.07 in test [6]. The “growth AUC” value was 0.934 in test [7]; 0.988 in test [8]; 0.986 in test [9]; 0.987 in test [10]; 0.978 in [11]; 1.05 in [12].
`COC(=O)COc1cc(Cl)c(Cl)cc1Cl`: the “growth AUC” value in [1] is 0.967; in test [2] it was 0.976; in test [3], 1.02; in test [4], 0.914; in test [5], 0.981; in test [6], 1.18. The “growth AUC” value in [7] was 1.11; in test [8], 0.974; in [9], 0.983; in test [10], 0.99; in test [11], 0.996; in test [12], 1.01.
For the compound `CCc1nn(C)c(C(=O)NCc2ccc(C(C)(C)C)cc2)c1Cl`, the “growth AUC” value in test [1] was 0.954; in test [2], 0.974; in [3], 0.967; in test [4] it was 1.01; in test [5], 0.984; in test [6], 0.913. The “growth AUC” value in [7] is 1.06; in test [8] it was 0.956; in test [9], 0.991; in test [10], 0.918; in [11] it was 0.96; in test [12] it was 0.906.
As to `CNC(=O)Oc1ccccc1OC(CCl)OC` (centres undefined), the “growth AUC” value was 1.01 in [1]; 1.02 in test [2]; 1.02 in test [3]; 1.16 in test [4]; 1.19 in [5]; 1.04 in test [6]. For the same compound, the “growth AUC” value in [7] was 1.04; in test [8] it was 1.05; in test [9] it was 0.988; in [10], 1.06; in test [11] it was 0.961; in test [12], 0.996.
Consider `c1ccc2c(c1)-c1cccc3cccc-2c13`, for which the “growth AUC” value in test [1] was 0.92; in [2], 0.941; in test [3] it was 1; in test [4], 0.91; in [5], 0.954; in test [6] it was 1.03. Also, the “growth AUC” value in test [7] was 0.98; in test [8], 1; in test [9] it was 0.938; in [10], 0.935; in [11], 0.956; in test [12], 0.972.
As to `OCC1C(CO)C2(Cl)C(Cl)=C(Cl)C1(Cl)C2(Cl)Cl` (centres undefined), the “growth AUC” value is 0.934 in test [1]; 0.994 in test [2]; 0.975 in test [3]; 1.07 in test [4]; 1 in test [5]; 0.827 in test [6]. Besides, the “growth AUC” value is 1.01 in test [7]; 0.59 (active) in [8]; 1.09 in [9]; 0.892 in test [10]; 0.953 in test [11]; 0.82 in test [12].
With `CC(Cc1ccc(C(C)(C)C)cc1)CN1C[C@@H](C)O[C@@H](C)C1` (some centres undefined), the “growth AUC” value in test [1] is 1.03; in [2], 1.01; in test [3], 1.06; in test [4], 0.983; in [5], 1.07; in test [6], 1.06. Besides, the “growth AUC” value in test [7] was 1.07; in test [8] it was 1.07; in test [9], 0.985; in test [10] it was 0.999; in test [11], 1.06; in test [12] it was 0.999.
In the case of `Oc1ccc(Cl)cc1Cl`, the “growth AUC” value is 1.01 in [1]; 0.974 in [2]; 0.979 in test [3]; 1.13 in test [4]; 0.93 in test [5]; 0.769 in test [6]. In addition, the “growth AUC” value in [7] is 1.01; in test [8], 0.969; in test [9] it was 0.967; in test [10], 0.853; in [11] it was 0.907; in test [12] it was 0.901.
As to `CS(=O)(=O)c1ccc(C(=O)C2C(=O)CCCC2=O)c(Cl)c1`, the “growth AUC” value in [1] is 0.974; in [2], 1.01; in [3], 1.03; in test [4] it was 0.916; in [5] it was 1.05; in test [6], 1.09. The “growth AUC” value is 1.03 in test [7]; 1.04 in test [8]; 1.04 in test [9]; 1.01 in [10]; 1.04 in [11]; 0.994 in [12].
With `CCC(C)[C@H]1O[C@]2(C=C[C@@H]1C)C[C@@H]1C[C@@H](C/C=C(\C)[C@@H](O[C@H]3C[C@H](OC)[C@@H](O[C@H]4C[C@H](OC)[C@@H](O)[C@H](C)O4)[C@H](C)O3)[C@@H](C)/C=C/C=C3\CO[C@@H]4[C@H](O)C(C)=C[C@@H](C(=O)O1)[C@]34O)O2.CO[C@H]1C[C@H](O[C@H]2[C@H](C)O[C@@H](O[C@@H]3/C(C)=C/C[C@@H]4C[C@@H](C[C@]5(C=C[C@H](C)[C@@H](C(C)C)O5)O4)OC(=O)[C@@H]4C=C(C)[C@@H](O)[C@H]5OC/C(=C\C=C\[C@@H]3C)[C@]54O)C[C@@H]2OC)O[C@@H](C)[C@@H]1O` (some centres undefined), the “growth AUC” value was 0.99 in [1]; 1.02 in [2]; 1.01 in [3]; 1.01 in [4]; 1.15 in [5]; 0.808 in [6]. Also, the “growth AUC” value in test [7] was 0.899; in [8], 1.07; in test [9], 0.536 (active); in [10], 1.05; in [11], 0.571 (active); in test [12], 0.961.
